A549 viability: A549 cytotoxicity, counter-screen for Nrf2 inhibitors; A549 ARE-Fluc cells, CellTiter-Fluor viability, 18-24 h; Potency, µM (titrated, usually from 46 µM), inactives show top-dose activity change, negative = cytotoxicity, usual class: inhibitors; 0.16% of 390,000 active; AID 504648; also: % is scaled to controls: 0 for no effect and ±100 for the full control effect
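Cytotoxicity counterscreen: CellTiter-Fluor fluorescence was measured in A549 ARE_Fluc cells after 18-24 h of compound exposure in a concentration series. The subsequent BugLite luminescent read reports ARE-luciferase activity.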
Nrf2 block: inhibitors of Nrf2 signaling. A549 ARE-Fluc reporter, luciferase luminescence, 18-24 h. Potency, µM (titrated, usually from 46 µM), inactives show at the top dose activity change, negative = inhibition, actives largely listed as inhibitors. 2.1% of 360,000 active. AID 504444; also: % is scaled to controls: 0 for no effect and ±100 for the full control effect; nearly all actives have a fitted effect of over 60% in size
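A549 ARE_Fluc cells (5000/well, 5% FBS OPTI-MEM) pre-incubated 2 h, then treated with compounds 18-24 h at 37C/5% CO2 in concentration-response. CellTiter-Fluor viability read first; BugLite luciferase luminescence after 15 min at room temperature gives Nrf2 activity.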
ELG1 repair inh: ELG1-dependent DNA repair inhibition; Potency, µM (titrated, usually from 46.1 µM), for inactives: top-dose activity change, negative = inhibition, hits mostly inhibitors; HEK293T ELG1-luciferase reporter, luminescence, 16 h; DNA damage induced by 5-fluorouridine; 2.3% of 330,000 active; also: % is scaled to controls: 0 for no effect and ±100 for the full control effect; nearly all actives have a fitted effect of over 55% in size
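Reporter activity after DNA damage by 5-fluorouridine is monitored. Compound-treated cells incubate 16 hr at 37 °C, then ONE-Glo is added for 30 min before luminescence reading.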
mIDH1 inhibitor: human IDH1 R132H inhibition. 0.093% of 390,000 active. Potency, µM (titrated, usually from 76.6 µM), for inactives: at the top dose activity change, negative = inhibition, actives largely listed as inhibitors. O75874. IDH1-R132H enzyme, NADPH consumption, diaphorase/resazurin fluorescence. AID 602179; also: % is scaled to controls: 0 for no effect and ±100 for the full control effect; nearly all actives have a fitted effect of over 65% in size
Target sequence (O75874 whole entry R132H, stated change not applied): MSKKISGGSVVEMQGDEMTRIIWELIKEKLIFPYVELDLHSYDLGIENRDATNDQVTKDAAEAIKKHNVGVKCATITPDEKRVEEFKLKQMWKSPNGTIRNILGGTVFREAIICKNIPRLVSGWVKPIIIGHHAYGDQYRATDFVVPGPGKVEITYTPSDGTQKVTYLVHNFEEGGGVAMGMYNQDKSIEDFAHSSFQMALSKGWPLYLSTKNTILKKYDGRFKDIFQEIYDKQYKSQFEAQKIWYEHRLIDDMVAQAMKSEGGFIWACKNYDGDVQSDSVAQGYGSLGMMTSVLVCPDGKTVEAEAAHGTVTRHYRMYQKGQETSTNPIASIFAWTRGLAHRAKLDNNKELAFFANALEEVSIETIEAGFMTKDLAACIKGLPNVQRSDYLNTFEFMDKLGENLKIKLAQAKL
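IDH1-R132H (0.5 ug/mL) preincubated 30 min with compound, then NADPH (0.016 mM) and alpha-KG (2 mM) added; 80 min at RT, pH 7.5. Remaining NADPH coupled via diaphorase/resazurin to fluorescence (540/590 nm); concentration-response curves normalized to no-enzyme control.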
Nrf2 ARE act: activates Nrf2 signaling; AREc32 ARE-luciferase reporter (MCF7-derived line), luminescence, 24 h; Potency, µM (titrated, usually from 46.1 µM), inactives show top-dose activation, hits mostly activators; 0.31% of 410,000 active; AID 624171; also: % of control where 0% means no effect; nearly all actives have a fitted effect of over 65% in size
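Cells of the AREc32 ARE-luciferase line are plated in OPTI-MEM containing 5% FBS and left overnight at 37 deg C. Compounds are pinned in, incubation continues 24 hr, and firefly luciferase signal is then measured.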
ELG1 FLuc counter: luciferase inhibition in cell-free luciferin readout for ELG1 hits; shares compounds with ELG1 repair inh; cell-free firefly luciferase luminescence counter-screen, ViewLux; Potency, µM (highest dose often 46.1 µM), inactives show at the top dose activity change, negative = inhibition, most hits filed as inhibitors; 3% of 350 active; AID 624247; also: % is scaled to controls: 0 for no effect and ±100 for the full control effect
ELG1-Luc inh: confirmation of human ELG1-dependent DNA repair inhibitors; shares compounds with ELG1 repair inh; HEK293T ELG1-luciferase levels, luminescence; cells co-treated with 5-fluorouridine; Potency, µM (doses to about 46.1 µM), inactives show top-dose activity change, negative = inhibition, most hits filed as inhibitors; 68% of 670 active; AID 624248; also: % is scaled to controls: 0 for no effect and ±100 for the full control effect; nearly all actives have a fitted effect of over 55% in size
ELG1-Luc MMS: inhibits ELG1-dependent repair under MMS stimulation in HEK293T cells; Potency, µM (series often up to 46.1 µM), for the others: top-dose activity change, negative = inhibition, usual class: inhibitors; shares compounds with ELG1 repair inh; 53% of 670 active; HEK293T luciferase-tagged ELG1 level, MMS stimulated; also: % is scaled to controls: 0 for no effect and ±100 for the full control effect; nearly all actives have a fitted effect of over 60% in size
ELG1 5FU viab: confirmation of ELG1 repair inhibitors: viability with 5FU; Potency, µM (titrated, usually from 46.1 µM), without a hit: top-dose activity change, negative = viability loss, most hits filed as cytotoxic; shares compounds with ELG1 repair inh; 670 tested, under 10 active; AID 624250; cell viability with 5-FU, ELG1-dependent repair;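 also: ELG1-luc HEK293T cells cotreated with 5-fluorouridine at 10 µM final; viability measured 16 h after compound addition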
ELG1 MMS cell: confirmation of ELG1 repair inhibitors: viability with MMS | shares compounds with ELG1 repair inh | Cell viability with MMS, ELG1-dependent DNA repair | Potency, µM (highest dose often 46.1 µM), for the others: at the highest dose activity change, negative = viability loss, hits mostly cytotoxic | 33% of 670 active;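 also: ELG1-luc HEK293T cells co-treated with 10 µM MMS; viability read 16 h after compound addition; % is scaled to controls: 0 for no effect and ±100 for the full control effect; nearly all actives have a fitted effect of over 60% in size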
ELG1 unstim viab: counter-screen for ELG1 repair inhibitors: unstimulated cell viability; shares compounds with ELG1 repair inh; cell viability counter-screen, unstimulated, luminescence; Potency, µM (series often up to 45.9 µM), for the others: at the highest dose activity change, negative = loss of viability, actives largely listed as cytotoxic; 8% of 900 active; AID 624252;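 also: compound exposure lasted 16 hours before reading; % is scaled to controls: 0 for no effect and ±100 for the full control effect; nearly all actives have a fitted effect of over 55% in size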
FLuc biochem: counter-screen for ELG1 repair inhibitors: firefly luciferase inhibition; shares compounds with ELG1 repair inh; purified firefly luciferase, luminescence counter-screen; Potency, µM (highest dose often 57.5 µM), without a hit: at the top dose activity, negative = inhibition, hits mostly inhibitors; 10% of 350 active; AID 624253; also: % is scaled to controls: 0 for no effect and ±100 for the full control effect
* = called active by the depositor; ? = inconclusive; / = no result given; [ ] = remark or other dose. Hits are enriched below; roughly 3.8% of the tested compounds scored in any of these assays. Calls follow the shape of the dose curve; as a rule, active = well fitted curve in the direction sought with a large enough effect; inconclusive = small, poorly fitted or top-dose-only effect, or another doubt; inactive = no such curve, though single readings can be large; an effect the other way counts as inactive or inconclusive. Potency is read from the fitted curve at half-maximal effect.

SMILES	A549 viability	Nrf2 block	ELG1 repair inh	mIDH1 inhibitor	Nrf2 ARE act	ELG1-Luc inh	ELG1-Luc MMS	ELG1 5FU viab	ELG1 MMS cell	ELG1 unstim viab	others
COc1cc2c(cc1OC)CN(C(=O)c1nn(Cc3ccccc3)c(=O)c3ccccc13)CC2	-19%	?	2.6µM*	3%	2%	1.1µM*	?	?	?	?
CCOc1ccc(NS(=O)(=O)c2c(C)nc3sc(C)c(C)n3c2=O)cc1	-4%	?	/	-3%	0%	/	/	/	/	/
COc1ccc(OC)c(-c2nnc3n(Cc4ccc(C)cc4)c(=O)c4ccccc4n23)c1	6%	9%	/	-3%	0%	/	/	/	/	/
CCOC(=O)c1ccc2c(c1)n(CCO)c(C)[n+]2CC	-1%	-28%	7%	2%	0%	/	/	/	/	/
Cc1cc(NC(=O)c2cc(-c3ccco3)on2)nn1Cc1ccc(Cl)cc1	-17%[1.84 µM]	-26%	?	4%	0%	/	/	/	/	/
O=S(=O)(c1c(Cl)cc(Br)cc1Cl)N1CCN(C(=S)NC2CC2)CC1	-20%	12µM*	4.1µM*	-5%	3%	4µM*	16µM*	?	14µM*	-12%
OC(CNc1nc(-c2cccnc2)nc2ccccc12)c1ccccc1 (stereo not drawn)	-1%	?	12µM*	0%	7%	11µM*	22µM*	0%	?	?	ELG1 FLuc counter=-9%;FLuc biochem=-14%
CCN1C(=O)[C@@H]2[C@@H](c3ccc(-c4ccc(Cl)c(Cl)c4)cc3)N3CCC[C@@]3(C(=O)OC)[C@@H]2C1=O	0%	?	2.3µM*	4%	2%	6.3µM*	8.9µM*	?	10µM*	?
O=c1c(O)c(-c2ccc(O)cc2O)oc2cc(O)cc(O)c12	/	/	3%	/	/	/	/	/	/	/
CC(C)CN(C)c1ccc(/C=C2\C=Cc3ccccc32)cc1	/	/	/	/	/	/	/	/	/	?
COc1cc2c(C(=O)Nc3ccccc3F)cn(C)c(=O)c2cc1OC	1%	4%	5%	9%	0%	18µM*	3%	?	?	-1%	ELG1 FLuc counter=6%;FLuc biochem=4%
COc1ccc(CCNc2nc(N3CCOCC3)nc(N3CCOCC3)n2)cc1OC	18%	2%	?	4%	1%	/	/	/	/	/
COc1ccc(C(=O)Nc2ccccc2N2CCOCC2)cc1[N+](=O)[O-]	21%	-14%	13%	4%	2%	/	/	/	/	/
CN(CC(=O)NCc1ccco1)CC(=O)Nc1cc(S(C)(=O)=O)ccc1Cl	4%	-16%	15%	-6%	0%	/	/	/	/	/
COc1ccc(CCNC(=S)NC(=O)c2cc(OC)c(OC)c(OC)c2)cc1OC	6%	-2%	1.8µM*	5%	0%	2.5µM*	0%	?	-1%	?
Cn1nnnc1Sc1ncnc2scc(-c3ccccc3S(C)(=O)=O)c12	-2%	-18%	/	/	/	/	/	/	/	/
CCOC(=O)N1CCN(C(=O)CSCC(=O)Nc2nc(-c3ccc(-c4ccccc4)cc3)cs2)CC1	-15%	?	10µM*	0%	1%	/	/	/	/	16µM*	ELG1 FLuc counter=-9%;FLuc biochem=?
CCN(CC)Cc1c(O)ccc2c([N+](=O)[O-])c(C)n(-c3ccc(OC)cc3)c12	-16%	/	2.3µM*	1%	5%	4µM*	?	-7%	-9%	-14%
Cc1ccc(-c2csc(=Nc3cccnc3)n2CCCn2ccnc2)cc1C	-6%	18µM*	2.9µM*	-1%	0%	4µM*	6.3µM*	-3%	10µM*	22µM*	ELG1 FLuc counter=?;FLuc biochem=1%
Cc1ccc(S(=O)(=O)N(CC(=O)Nc2ccc3c(c2)OCO3)c2cc(Cl)cc(Cl)c2)cc1	4%	-7%	/	11%	-1%	/	/	/	/	/
Cc1ccc(C(=O)NN=CC(=O)c2ccccc2)c(C)c1	12%	?	?	-4%	0%	/	/	/	/	-19%
CCOc1ccc(/C=C/c2nc(C#N)c(NC3CCCCC3)o2)cc1	-5%	4%	/	-6%	0%	/	/	/	/	/
CCn1c(SCCOc2ccc(OC)cc2)nnc1C(CO)NC(=O)c1ccc(OC)cc1 (stereo not drawn)	-15%	-12%	-16%	-2%	0%	/	/	/	/	/
Cn1cccc1C(=O)Nc1ccc(N2CCOCC2)cc1	1%	?	?	-17%	-3%	/	/	/	/	-13%
C[n+]1cc(C(O)(c2ccccc2)c2ccccc2)n2ccccc21	2%	?	/	/	/	/	/	/	/	/
O=C(CSc1nccn1Cc1ccco1)Nc1ccccc1	25%	12%	?	10%	1%	/	/	/	/	/
CCOC(=O)c1c(NC(=O)C(C)Sc2cn(CCNC(=O)c3ccc(OC)c(OC)c3)c3ccccc23)sc2c1CCC2 (stereo not drawn)	-2%	-24%	/	13%	1%	/	/	/	/	/
C[C@H]1COC(=O)[C@H](Cc2ccc(F)cc2)C/C=C\C[C@@H](CC(=O)N(CCO)Cc2ccccc2)C(=O)N1	-4%	-44%	-17%	-2%	2%	/	/	/	/	/
Cc1nn(CC(=O)N2CCOCC2)c(=O)c2c1sc1ccccc12	-3%	10%	15%	-8%	-1%	/	/	/	/	/
